In all, about 4,700 compounds went through this assay and about 360 (7.7%) were called active. A selection follows. Values without a mark were called inactive.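 Rule for the calls: active = inhibition above a cutoff derived from the DMSO control wells (cut at about 30% in these data); inactive = the rest.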

Broadly, the inhibition is the relative decrease from the control value, in per cent.

This assay in a line: bead signal artefacts at single dose – biochemical, AlphaScreen, triplicate, counter-screen for MITF inhibitor project (AID 1259376). Particulars: LysRS AlphaScreen counterscreen, signal interference, at 2.6 µM, hits give high values.
For the compound `Cc1nc2sc(C(c3ccccc3Cl)N3CCC4(CC3)OCCO4)c(O)n2n1` (configuration not stated), the inhibition is 13.3%.

As for `COc1cc(OC)c(OC)cc1CN1CCN(Cc2ccc(F)cc2)CC1`, the inhibition was -4.28%. As for `O=C1c2ccccc2C(O)N1Cc1ccccc1Cl` (configuration not stated), the figure is 0.5%; as for `CC1CCCC(N2CCN(Cc3ccccc3Cl)CC2)C1` (configuration not stated), -7.94%; as for `COc1ccc(CN2CCN(Cc3cc(OC)c(OC)c(OC)c3)CC2)cc1`, 14.7%.

In the case of `Cc1nnc(N2CCC(Cc3ccccc3)CC2)c2ccccc12`, the inhibition was 6.39%. `N#Cc1nc(COc2cccc(Cl)c2)oc1NCCCn1ccnc1`: the inhibition is 65.7% (active). As for `O=S(=O)(c1ccc(Br)cc1Cl)N1CCN(CCc2ccncc2)CC1`, the figure is 16.2%. As for `Cc1cc(OCCN2CCN(C)CC2)ccc1C(C)C`, the inhibition is 4.96%. As for `CC1(C)CC(=O)C2=C(C1)Nc1ccccc1N(C(=O)Cc1ccccc1)C2c1ccc(-c2ccc([N+](=O)[O-])cc2)o1` (configuration not stated), the figure is 15%; as for `Cc1cc(S(=O)(=O)Nc2ccc3c(c2)OCCO3)ccc1-n1cnnn1`, 14%. `Cc1cc(NC(=O)CSc2ccc(-c3ccccn3)nn2)no1`: the inhibition was 93.4% (active). Take `O=C(CNCc1ccc(F)cc1)Nc1ccc(N2CCCC2)cc1`: the inhibition is 25.2%. As for `CC1CCN(S(=O)(=O)c2ccc(Cl)c(C(=O)Nc3ccccc3[N+](=O)[O-])c2)CC1`, the figure is 14.3%. As for `COc1cc(CN2CCN(Cc3ccco3)CC2)c([N+](=O)[O-])cc1OC`, the figure is 13%. As for `COc1ccc(OCCCC(=O)Oc2ccc(OC)cc2)cc1`, the figure is 3.96%; as for `CN(C)c1cccc(Nc2ccc(-c3cccc(C=O)c3)cn2)c1`, 73.1% (active); as for `CCN(C(=O)Cc1nc(N)n[nH]1)C1(C(=O)Nc2ccc(C)cc2)CCCCC1`, 101% (active).

Take `Cc1ccc(OCCCCNCCN2CCOCC2)c(Br)c1`: the inhibition was 13.8%. As for `C/C(N)=C(/C#N)C(=O)COC(=O)c1c2c(nc3ccccc13)/C(=C/c1ccco1)CC2`, the figure is -24.2%; as for `CCSc1ccccc1C(=O)N1CCN(c2ccc(-c3ccccn3)nn2)CC1`, 101% (active); as for `CCN(Cc1ccccc1)Cc1ccc([N+](=O)[O-])cc1`, -3.54%. As for `COc1ccc2c(c1)CC(C(=O)Nc1ccc(-c3cn[nH]c3)cc1OCC(N)=O)CO2` (configuration not stated), the figure is 16.5%; as for `COc1cc(CN2CCN(Cc3ccccc3Br)CC2)cc(OC)c1`, 9.78%. As to `c1cc2c(cc1CN1CCN(C3CCCC3)CC1)OCO2`, the inhibition is 2.1%. As for `COc1cc(CN(CCN(C)C)Cc2ccccc2)cc(OC)c1`, the figure is 2.44%.

Take `N#Cc1ccc(/C=N/NC(=O)c2cc([N+](=O)[O-])cc([N+](=O)[O-])c2)cc1`: the inhibition was -2.55%. With `CC(NCCCN1CCOCC1)C(=O)Nc1ccccc1` (configuration not stated), the inhibition was 12.1%.

In the case of `Fc1cccc(CN2CCN(C3CCC(c4ccccc4)CC3)CC2)c1` (configuration not stated), the inhibition was 21.8%.

With `COc1ccc(C2C(C(C)=O)=C(C)N=C3SCC(=O)N32)c(OC)c1` (configuration not stated), the inhibition was -6.53%. `O=C(c1ccccc1)N1CCN(C2CCCC2)CC1`: the inhibition is -2.61%. With `c1ccc(-c2ccccc2OCCNCCN2CCOCC2)cc1`, the inhibition was 24.1%. As for `COc1ccc2c(c1)CC(c1nc(Nc3ccc4cnccc4c3)c3ccccc3n1)CO2` (configuration not stated), the inhibition is 8.8%. As for `CCCCC(=O)NCc1ccc(F)cc1`, the figure is 10.9%; as for `Fc1ccc(CN2CCN(C3CCCC3)CC2)cc1`, 5.37%; as for `Cc1nc(NC2CC2)cc(-c2ccc(F)cc2)n1`, 14.2%. As for `Cc1cnc(NCc2ccc3c(c2)OCO3)nc1Nc1ccccc1`, the figure is 7.89%; as for `CCCS(=O)(=O)N1CCN(C(C)C)CC1`, 9.53%; as for `O=C(CCC(=O)OCc1ccc(Cl)cc1)Nc1ccc([N+](=O)[O-])cc1`, 14.7%.

For `CCN1CCN(CC(O)COc2cccc(C(=O)OC)c2)CC1` (configuration not stated), the inhibition was -1.14%. As for `O=C(O)C1C2C=CC(O2)C1C(=O)Nc1nccs1` (configuration not stated), the figure is 13.2%. As for `COc1cc(CN2CCN(Cc3ccccc3Cl)CC2)cc(OC)c1OC`, the figure is 13%; as for `Nc1ccc(S(=O)(=O)O)c2cc(S(=O)(=O)O)cc(O)c12`, 38.9% (active); as for `O=C(Nc1ccc2c(c1)OCO2)C(c1ccccc1)N(Cc1ccccc1)Cc1ccccc1` (configuration not stated), -2.62%.

With `Brc1cccc(CN2CCN(Cc3cccnc3)CC2)c1`, the inhibition was -5.02%. With `O=C(c1cccc(Cl)c1)N1CCN(Cc2cccnc2)CC1`, the inhibition is 7.21%. As for `O=C(Nc1ccc(-c2ccncc2)c(C(F)(F)F)c1)C1COc2ccccc2O1` (configuration not stated), the figure is 5.92%.

As for `CSc1ccc(CN2CCN(S(=O)(=O)c3ccc([N+](=O)[O-])cc3)CC2)cc1`, the inhibition is 30% (active).

Regarding `O=C(C1CCN(Cc2nc3ccccc3[nH]2)CC1)N1CCN(c2ccccn2)CC1`, the inhibition was 13.8%. As for `NC(=O)COC(=O)/C=C/c1ccc(I)o1`, the figure is 16.2%; as for `COc1cc(CN2CCN(Cc3ccc(Cl)cc3)CC2)c([N+](=O)[O-])cc1OC`, 4.12%. As for `C1=CC2CC1CC2CN1CCN(Cc2c[nH]c3ccccc23)CC1` (configuration not stated), the figure is 2.75%; as for `COc1ccc(CN2CCN(C3CCC(C)CC3)CC2)c(OC)c1OC` (configuration not stated), -12.1%.

For the compound `COCCCN1C(=O)c2cccc3c(C(=O)c4ccccc4)ccc(c23)C1=O`, the inhibition was 12.9%. As for `CCOc1ccc(CN2CCN(C(=O)c3cccc(Cl)c3)CC2)cc1`, the figure is 0.05%; as for `O=[N+]([O-])c1ccccc1S(=O)(=O)N1CCN(C2Cc3ccccc3C2)CC1`, 15%.

Consider `Cc1ccc(NC(=O)COC(=O)CCC(=O)Nc2sc3c(c2C(N)=O)CCC3)cc1F`, for which the inhibition was 6.94%.

Values taken from PubChem BioAssay AID1259376 (The Scripps Research Institute Molecular Screening Center, 2018).
